Measurements published in PubChem BioAssay (NCI).
Compounds without any hit were thinned out: in the full panel of roughly 79,000, 15% have a hit. Activity calls are given as the source filed them. Rule as the data show it: active = growth inhibition above about 70%; inactive = the rest.

Experiment: NCI Yeast Anticancer Drug Screen. Data for the rad14 strain (AID 159);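 also: 0% = growth of vehicle-treated control cultures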
Conditions: S. cerevisiae rad14 strain growth inhibition, stronger effect = higher value
Protocol: Growth inhibition of yeast strains with defined genetic alterations is measured as a screen for potential anti-cancer activity. Selected strains with alterations in DNA damage repair or cell cycle control were exposed to compounds and growth inhibition was measured relative to vehicle treated controls. The strain used in this assay is rad14

Measured: growth inhibition

CCN(CC)CCNc1ccc2nc(C)n3c4ccc(OC)cc4c(=O)c1c23
inactive: at 1.2 µM 33% | at 3.7 µM 24% | at 11.0 µM 27% | at 33.0 µM 30% | at 100.0 µM 48%

CSC(=S)N/N=C/c1ccccc1
inactive: at 1.2 µM -1% | at 3.7 µM -1% | at 11.0 µM 12% | at 33.0 µM 22% | at 100.0 µM 29%

O=C(O)c1ccc2cc(Cl)c3ccccc3c2c1
inactive: at 1.2 µM 0% | at 3.7 µM 7% | at 11.0 µM 20% | at 33.0 µM 42% | at 100.0 µM 58%

CC1(C)OC(=O)C(=Cc2ccc([N+](=O)[O-])s2)C(=O)O1
active: at 100.0 µM 99%
inactive: at 1.2 µM -12% | at 3.7 µM -5% | at 11.0 µM 2% | at 33.0 µM 9%

O=C1C=C(NCCc2cc(Br)c(O)c(Br)c2)C(=O)c2ncccc21
inactive: at 1.2 µM 24% | at 3.7 µM 21% | at 11.0 µM 23%
active: at 33.0 µM 82% | at 100.0 µM 93%

O=C(O)c1ccccc1C(=O)OC1CCc2ccccc2C1 (stereo not given)
inactive: at 1.2 µM -5% | at 3.7 µM -7% | at 11.0 µM -7% | at 33.0 µM 11% | at 100.0 µM 52%

O=C(CN(c1ccccc1)c1ccccc1)n1nnc2ccccc21
active: at 100.0 µM 85%
inactive: at 1.2 µM -19% | at 3.7 µM -18% | at 11.0 µM -18% | at 33.0 µM 2%

CC(C)(N=Nc1ccc(Cl)cc1)[N+](=O)[O-]
inactive: at 1.2 µM 16% | at 3.7 µM 21%
active: at 11.0 µM 76% | at 33.0 µM 97% | at 100.0 µM 97%
